PubChem BioAssay (NCATS)
Records with an inconclusive call do not appear. Active and inactive are the calls of the source. Calls follow the shape of the dose curve; as a rule, active = well fitted curve in the direction sought with a large enough effect; inconclusive = small, poorly fitted or top-dose-only effect, or another doubt; inactive = no such curve, though single readings can be large; an effect the other way counts as inactive or inconclusive.

Tests used:
[1] = target: Glutathione peroxidase 1 (Homo sapiens) (UniProt P07203); assay: Primary qHTS Assay for Inhibitors of Recombinant Selenoprotein Glutathione Peroxidase 1 (GPX1) (AID 1845191); conditions: recombinant GPX1, GR-coupled NADPH fluorescence, 15 min; series mostly up to 48.8 µM; also: nearly all actives have a fitted effect of over 65% in size; as to activity, negative = inhibition: % is scaled to controls: 0 for no effect and ±100 for the full control effect
Sequence of Glutathione peroxidase 1 (Homo sapiens) (P07203 whole entry, looked up): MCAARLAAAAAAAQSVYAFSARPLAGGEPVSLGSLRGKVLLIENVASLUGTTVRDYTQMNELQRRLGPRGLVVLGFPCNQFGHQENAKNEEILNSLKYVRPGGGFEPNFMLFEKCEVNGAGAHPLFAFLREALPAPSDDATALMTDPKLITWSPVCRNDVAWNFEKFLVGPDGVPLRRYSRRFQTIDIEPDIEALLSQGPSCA
Procedure, shortened: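 GR-coupled readout: NADPH consumption tracked by fluorescence, ex 340/em 450 nm, at t=0 and after 15 min at RT. Final mix 10 nM GPX1, 1 mM GSH, 0.5 mM CHP, 0.5 mM NADPH, 100 nM GR, 0.01% BSA, following 30 min enzyme–compound preincubation.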

[2] = target: Phospholipid hydroperoxide glutathione peroxidase GPX4 (Homo sapiens) (UniProt P36969); assay: Primary qHTS Assay for Inhibitors of Recombinant Selenoprotein Glutathione Peroxidase 4 (GPX4) (AID 1845192); conditions: recombinant GPX4, GR-coupled NADPH fluorescence, 15 min; series mostly up to 50 µM; also: nearly all actives have a fitted effect of over 65% in size
Sequence of Phospholipid hydroperoxide glutathione peroxidase GPX4 (Homo sapiens) (P36969 whole entry, looked up): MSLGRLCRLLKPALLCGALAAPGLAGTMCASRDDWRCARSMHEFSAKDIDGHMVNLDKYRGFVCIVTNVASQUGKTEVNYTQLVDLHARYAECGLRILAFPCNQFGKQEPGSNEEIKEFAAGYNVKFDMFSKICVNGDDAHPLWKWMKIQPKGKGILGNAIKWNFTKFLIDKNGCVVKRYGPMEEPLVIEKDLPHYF
Procedure, shortened: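 Steps: GPX4 plus compound, 30 min RT; add GR/GSH/NADPH master mix; start with cumene hydroperoxide; read 340/450 nm fluorescence at 0 and 15 min. Finals were 200 nM GPX4, 1 mM GSH, 0.5 mM CHP, 0.5 mM NADPH, 100 nM GR.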

[3] = Primary fluorescence-based thiol-reactive (MSTI) qHTS assay for identification of artifact compounds. (AID 1845221); conditions: MSTI thiol-reactivity probe, 1 h; series mostly up to 53.8 µM;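 also: thiol-reactive compounds lower the probe fluorescence signal; nearly all actives have a fitted effect of over 65% in size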
Procedure, shortened: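 Probe: MSTI 4 uM, PBS pH 7.4, 2% DMSO. Incubation 1 h, RT, light-protected. Readout fluorescence 525/598 nm.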

[4] = system: Nanoluciferase (engineered Oplophorus gracilirostris luciferase); assay: Primary Nanoluciferase (NLuc) qHTS assay for identification of artifact compounds. (AID 1845222); conditions: NLuc-conditioned medium, Nano-Glo luminescence, 5 min; series mostly up to 54.1 µM;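 also: 0% = DMSO and -100% = no enzyme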
Procedure, shortened: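 Diluted conditioned medium from NLuc-expressing S16 cells treated with compounds for 15 min at room temperature, then Nano-Glo substrate added; luminescence read after 5 min. Percent inhibition versus no-enzyme and DMSO controls fitted to 4-parameter Hill equation.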

[5] = Primary redox qHTS assay for identification of artifact compounds. (AID 1845223); conditions: Amplex Red/HRP redox cycling with DTT, fluorescence; series mostly up to 53.8 µM;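 also: 0% = DMSO and 100% = reference compound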
Procedure, shortened: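 Redox-cycling detection via DTT (250 uM final) oxidation coupled to Amplex Red (25 uM)/HRP (250 mU/mL) in HBSS. 15 min preincubation plus 30 min after DTT, room temperature. Ex/Em 525/598 nm; 4-parameter Hill fit against DMSO and 10 uM DA3003.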

[6] = target: Luciferin 4-monooxygenase (Photinus pyralis) (UniProt P08659); assay: Primary firefly luciferase (FLuc) qHTS assay for identification of artifact compounds. (AID 1845220); conditions: purified firefly luciferase, luminescence, 5 min; series mostly up to 54.1 µM; also: nearly all actives have a fitted effect of over 60% in size
Procedure, shortened: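 D-luciferin and ATP (10 uM each, final) in Tris acetate buffer pH 7.6 were incubated with compounds for 15 min at room temperature. The reaction was started with 10 nM Photinus pyralis luciferase and luminescence read after 5 min. Percent inhibition was fitted to a 4-parameter Hill equation.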

COCCOc1ccc(N2CCN(CCn3ncc4c3nc(N)n3nc(-c5ccco5)nc43)CC2)cc1
inactive: Potency [1] | Potency [2] | Potency [3] | Potency [4] | Potency [5]

C=C[C@H]1[C@H](O[C@@H]2O[C@H](CO)[C@@H](O)[C@H](O)[C@H]2O)OC=C(C(=O)OC)[C@H]1C[C@@H]1c2cc(O)c(O)cc2CCN1C(C)=O
inactive: Potency [1] | Potency [2] | Potency [6] | Potency [4] | Potency [5]

CC1(C)CCCC2(C)C(CO)C(CO)=CCC12 (configuration not stated)
inactive: Potency [1] | Potency [2] | Potency [6] | Potency [4] | Potency [5]

O=C1C=CC(O)(/C=C/C(=O)OC[C@H]2O[C@@H](Oc3ccc(O)cc3)[C@H](O)[C@@H](O)[C@@H]2O)C=C1
inactive: Potency [1] | Potency [2] | Potency [6] | Potency [4] | Potency [5]

CO[C@H]1C[C@@H]2CC[C@@H](C)[C@@](O)(O2)C(=O)C(=O)N2CCCC[C@H]2C(=O)O[C@H]([C@H](C)C[C@@H]2CC[C@H](n3cnnn3)[C@H](OC)C2)CC(=O)[C@H](C)/C=C(\C)[C@@H](O)[C@@H](OC)C(=O)[C@H](C)C[C@H](C)/C=C/C=C/C=C/1C
inactive: Potency [1] | Potency [2] | Potency [3] | Potency [4]

OC[C@H]1O[C@@H](OCCc2ccccc2)[C@H](O[C@@H]2OC[C@](O)(CO)[C@H]2O)[C@@H](O)[C@@H]1O
inactive: Potency [1] | Potency [2] | Potency [6] | Potency [4] | Potency [5]

Cc1cc2c(F)c(Oc3ncnn4cc(OCC(C)O)c(C)c34)ccc2[nH]1 (configuration not stated)
inactive: Potency [1] | Potency [2] | Potency [3] | Potency [4]

C[C@H]1O[C@@H](O[C@H]2CC[C@@]3(C)C(CC[C@]4(C)C3CC=C3C5CC(C)(C)CC[C@]5(C(=O)O)CC[C@]34C(=O)O)C2(C)C)[C@H](O)[C@@H](O)[C@@H]1O (some centres not stated)
inactive: Potency [1] | Potency [2] | Potency [6] | Potency [4] | Potency [5]

CC(C)(O)/C=C/C1=CC(=O)[C@@](C)(O)C[C@H]1O
inactive: Potency [1] | Potency [2] | Potency [6] | Potency [4] | Potency [5]

C=C1C(O)C[C@@H]2C(C(=O)O)=CO[C@@H](O[C@@H]3O[C@H](CO)[C@@H](O)[C@H](O)[C@H]3OC(=O)c3ccc(O)cc3)[C@H]12 (some centres not stated)
inactive: Potency [1] | Potency [2] | Potency [6] | Potency [4] | Potency [5]

C[C@@H]1O[C@@H](O[C@H]2[C@H](O)[C@@H](C(=O)O)O[C@@H](O[C@H]3CC[C@@]4(C)C(CC[C@]5(C)C4CC=C4C6CC(C)(C)CC[C@]6(C(=O)O)CC[C@]45C)C3(C)C)[C@@H]2O[C@@H]2OC[C@@H](O)[C@H](O)[C@H]2O)[C@H](O)[C@H](O)[C@H]1O (some centres not stated)
inactive: Potency [1] | Potency [2] | activity change, negative = thiol reactive [3] 129% [at 11.5 µM] | activity, negative = inhibition [4] 0.398% [at 11.6 µM]

CC1C(=O)OCC2=CCN3CCC(OC(=O)C(C)(O)C1(C)O)C23 (configuration not stated)
inactive: Potency [1] | Potency [2] | Potency [6] | Potency [4] | Potency [5]
